# High-throughput results as filed in PubChem BioAssay.
# Hits are enriched below; roughly 12% of the tested compounds scored in any of these assays.
# JMJD2A Tudor inh: blocks the human JMJD2A Tudor domain; O75164; AlphaScreen JMJD2A-Tudor / H3K4me3 peptide binding; Potency, µM (highest dose often 114 µM), for inactives: at the top dose activity change, negative = inhibition, most hits filed as inhibitors; 390,000 compounds, 4.4% hits; AID 504339; note: % is set by controls: 0 for no effect and ±100 for the full control effect; nearly all actives have a fitted effect of over 50% in size
# G9a inh: blocks human histone lysine methyltransferase G9a | Potency, µM (top dose mostly 102 µM), for inactives: at the highest dose activity, negative = inhibition, hits mostly inhibitors | 350,000 compounds, 8.8% hits | G9a H3K9 monomethylation, AlphaScreen, 2 h; note: % is set by controls: 0 for no effect and ±100 for the full control effect; nearly all actives have a fitted effect of over 75% in size
#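 G9a (20 nM) preincubated 15 min RT with compounds, then 500 nM biotinylated H3K9 peptide and 20 uM SAM added; 2 h RT reaction. Monomethyl-H3K9 product detected by AlphaScreen with anti-H3K9me1 antibody, streptavidin donor and anti-rabbit IgG acceptor beads.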
# HP1b chromo inh: inhibitors of HP1-beta chromodomain binding to methylated histone tails. P83916. AlphaScreen HP1-beta / biotin-H3K9me3 peptide binding. Potency, µM (top dose mostly 114 µM), for inactives: at the highest dose activity change, negative = inhibition, hits mostly inhibitors. 390,000 compounds, 0.56% hits. AID 540317; note: nearly all actives have a fitted effect of over 70% in size
#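 HP1-beta protein (50 nM final) preincubated 30 min at room temperature with biotinylated H3(1-18)K9me3 peptide (50 nM) in PBS pH 7.4, 0.01% Tween-20, then compound added for 30 min. AlphaScreen streptavidin donor/nickel chelate acceptor beads (10 ug/mL final), 30 min dark, luminescence read.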
# BAZ2B inh: blocks human BAZ2B | Q9UIF8 | AlphaScreen BAZ2B-H3K14Ac peptide displacement | Potency, µM (series often up to 114 µM), without a hit: at the highest dose activity change, negative = inhibition, actives largely listed as inhibitors | 360,000 compounds, 4.4% hits; note: % is set by controls: 0 for no effect and ±100 for the full control effect; nearly all actives have a fitted effect of over 60% in size
#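 AlphaScreen luminescence quantifies BAZ2B engagement of H3K14Ac peptide; the protein and biotinylated peptide are both at 50 nM final, buffer PBS pH 7.4 with 0.01% Tween-20, all steps at room temperature.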
# Sfp PPTase inh: inhibitors of Bacillus subtilis Sfp phosphopantetheinyl transferase | Q9F4F7 | Potency, µM, inactives show largest response in the series, negative = inhibition, hits mostly inhibitors | Biochemical Sfp PPTase activity, qHTS | 310,000 compounds, 3.5% hits;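 note: the enzyme is Sfp with the accession as filed and its product quenches rhodamine fluorescence; 0% = enzyme reaction without inhibitor and -100% = no enzyme wells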
#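 Sfp 15 nM + cpd, 15 min RT; start w/ rhodamine-CoA 5 uM, BHQ-2-YbbR 12.5 uM (final); 50 mM Hepes pH 7.6, 10 mM MgCl2, 0.01% NP-40, 0.01% BSA; read 525/598 nm at 0 and 30 min.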
# TDP1 inh: TDP1 (human) enzyme inhibition | Potency, µM (top dose mostly 130 µM), inactives show at the highest dose activity change, negative = inhibition, most hits filed as inhibitors | 350,000 compounds, 0.28% hits | AID 485290 | recombinant TDP1, AlphaScreen DNA substrate cleavage | Q9NUW8; note: % is set by controls: 0 for no effect and ±100 for the full control effect; nearly all actives have a fitted effect of over 40% in size
# Target sequence (Q9NUW8 whole entry, looked up): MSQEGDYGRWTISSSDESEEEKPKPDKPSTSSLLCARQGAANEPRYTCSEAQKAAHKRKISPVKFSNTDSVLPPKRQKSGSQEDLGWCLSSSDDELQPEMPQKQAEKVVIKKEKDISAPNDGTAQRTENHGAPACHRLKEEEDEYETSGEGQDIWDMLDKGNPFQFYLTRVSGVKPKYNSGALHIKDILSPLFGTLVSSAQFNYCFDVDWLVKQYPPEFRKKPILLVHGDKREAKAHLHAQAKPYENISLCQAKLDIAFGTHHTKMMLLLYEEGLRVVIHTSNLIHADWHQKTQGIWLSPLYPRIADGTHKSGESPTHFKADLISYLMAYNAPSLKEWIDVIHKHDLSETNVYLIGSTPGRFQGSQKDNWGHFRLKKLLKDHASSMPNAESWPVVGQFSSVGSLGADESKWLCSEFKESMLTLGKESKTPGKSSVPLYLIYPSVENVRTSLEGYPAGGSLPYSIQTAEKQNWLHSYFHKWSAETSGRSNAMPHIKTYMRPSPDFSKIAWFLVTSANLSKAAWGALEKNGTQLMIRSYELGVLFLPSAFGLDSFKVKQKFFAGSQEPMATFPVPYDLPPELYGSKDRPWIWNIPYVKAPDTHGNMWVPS
#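 Recombinant E. coli-expressed Tdp1 (1 nM) preincubated with compound 15 min at RT, then 5'-biotin/3'-phosphotyrosine-FITC DNA substrate (15 nM) added for 5 min. AlphaScreen beads (10 ug/ml) added, 10 min RT; tyrosine-FITC cleavage read as signal loss.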
# * hit, by the source's call; ? = inconclusive; · = no result given; [ ] = remark or other dose. Calls come from the whole dose curve; as a rule, active = well fitted curve in the direction sought with a large enough effect; inconclusive = small, poorly fitted or top-dose-only effect, or another doubt; inactive = no such curve, though single readings can be large; an effect the other way counts as inactive or inconclusive. Potency is the fitted concentration of half-maximal effect.
SMILES,JMJD2A Tudor inh,G9a inh,HP1b chromo inh,BAZ2B inh,Sfp PPTase inh,TDP1 inh
CC1(C)CC(=O)c2sc(NS(=O)(=O)c3ccc(F)cc3)nc2C1,-9.6%,79.4µM*,46.6%,-24.9%,-20.9%,6.0%
N#Cc1c(NC(=O)c2ccccc2)sc2c1CCCCC2,-11.6%,10.9%[59 µM],9.2%,13.2%,0.9%,-7.5%
CN(C(=O)c1ccccc1C(=O)OCC(=O)c1ccc(F)c(F)c1)C1CCCCC1,-21.4%,0.1%,8.6%,-10.6%,·,0.4%
COC(=O)c1ccc2c(c1)SC1=C(CCCC1=O)N2,-35.9%,?,-28.1%,39.8µM*,-3.8%,2.3%
c1csc(-c2cnc3ccccc3n2)c1,18.0%,35.5%[59 µM],31.3%,32.2%,1.5%,-5.1%
O=C(CSc1oc(-c2cccs2)nc1S(=O)(=O)c1ccc(F)cc1)NCC1CCCO1 (centres undefined),-29.9%,44.7µM*,30.0%,-0.2%,-15.6%,-2.5%
O=C(c1ccco1)N1CCC2(CCN(Cc3ccncc3)CC2)CC1,·,2.9%[12.7 µM],·,·,10.6%,·
CCc1c(C)sc2c1CCN(C(=O)Nc1ccccc1C(F)(F)F)C2c1ccccc1 (centres undefined),-20.2%,10.0%[59 µM],-1.6%,-9.6%,·,1.2%
CC[C@H](C)[C@@H]1NC(=O)c2cc([N+](=O)[O-])cc(I)c2SC[C@@H](C(N)=O)NC(=O)[C@H](CCCCN)NC1=O,?,8.91µM*,0.8%,70.8µM*,?,-5.3%
Cc1csc(NC(=O)CSc2ncnc3ccccc23)n1,-16.9%,91.2%,25.0%,7.8%,6.4%,0.8%
CC1(C)OC(=O)C(=Cc2ccc(-c3ccc(S(N)(=O)=O)cc3)o2)C(=O)O1,-7.7%,35.5µM*,-14.3%,-19.2%,56.2µM*,·
COc1ccccc1NC(=O)c1cc(S(=O)(=O)N2CCOCC2)ccc1Cl,6.3%,4.0%[59 µM],33.0%,-4.2%,13.9%,-1.0%
O=C(NCC1CCCN(Cc2cccc(C(F)(F)F)c2)C1)c1ccc(F)cc1 (centres undefined),-22.7%,10.2%[12.7 µM],13.9%,-2.0%,-6.5%,3.6%
CCOc1ccc(-c2c(C(=O)N/N=C/C3CCCCC3)nnn2-c2nonc2N)cc1,-3.8%,23.7%,45.0%,?,1.7%,0.8%
Cc1ccc2c(c1)c1c(n2CC(O)CN2CCCCCC2)CCCC1 (centres undefined),?,?,?,35.5µM*,-2.3%,·
CCn1cnc2cc([N+](=O)[O-])ccc21,-7.6%,-21.2%,21.5%,-22.4%,8.0%,8.9%
Cc1ccc(-c2nc(S(=O)(=O)c3ccc(F)cc3)c(SCC(=O)NCC3CCCO3)o2)cc1 (centres undefined),-18.9%[57.1 µM],14.1µM*,-18.8%,1.2%,-6.8%,4.7%
COc1ccc(N=C2SC(CC(=O)Nc3ccccc3)C(=O)N2CCc2ccccn2)cc1 (centres undefined),-20.9%,?,13.4%,-30.6%,-8.8%,-8.0%
CC(=O)N1CCN(c2ccc(NC(=O)c3cccc(C)c3)cc2)CC1,-6.8%,·,5.6%,-5.3%,7.1%,·
O=S(=O)(Nc1nc2c(s1)CCCC2)c1ccc(Br)cc1,-15.2%,?,10.5%,-3.0%,8.8%,-3.3%
O=C(C(=O)N1CCOCC1)c1c[nH]c2ccccc12,-1.4%,·,29.8%,-3.7%,15.2%,2.4%
CSc1ccccc1C(=O)Nc1cc2c(cc1C(=O)O)OCCCO2,22.4µM*,2.82µM*,1.4%,-27.1%,4.4%,·
Cc1ccc(NC(=O)N2CCCN(C(=O)OC(C)(C)C)CC2)cc1Cl,-7.7%,-5.1%,6.6%,1.6%,2.3%,·
Cc1ccc(NC(=O)CNS(=O)(=O)c2cccs2)cc1F,-9.9%,79.4µM*,24.1%,-35.5%,9.2%,0.0%
N/C(=N\NC(=O)c1cccs1)c1cc2cc(Cl)ccc2oc1=O,?,13.7%[12.7 µM],-14.0%,-22.2%,17.5%,·
O=C(Nc1ccc2c(c1)C(=O)NC2=O)c1ccccc1,-14.9%,21.4%,32.9%,-9.5%,8.0%,·
COc1ccccc1N1CCN(c2nc3ccccc3nc2C(C#N)C(=O)OC(C)C)CC1 (centres undefined),?,14.1µM*,-18.9%,?,-3.3%,10.0%
CCN(C(=O)COC(=O)Cc1c[nH]c2ccccc12)C1CCS(=O)(=O)C1 (centres undefined),-11.0%,·,32.8%,-2.2%,4.9%,2.4%
